The values below come from PubChem BioAssay AID720697 (Broad Institute, 2013).

Results with a measured potency or affinity are listed apart. Records with an inconclusive call do not appear. The source made the active and inactive calls.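 Rule for the calls: active = signal loss with fitted half-maximal concentration at or below twice the top valid tested dose in every test run; inconclusive = runs disagree, flat 30 to 70% signal loss, or poor fit; inactive = all runs flat, opposite direction, or potency beyond limit.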

The test can be described thus: HEK293T cytotoxicity, dose response, cytotoxicity control for miR-122 modulator project, cell-based, inhibitor set, cherry-pick, set 2 (AID 720697).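 Note: 0% = median of neutral control wells and -100% = MG132 positive control wells.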 The conditions noted are these: HEK293T viability, CellTiter-Glo luminescence, 48 h; series mostly up to 26 µM; activity change, negative = cytotoxicity: at the top concentration. (In ATP-based viability assays light output follows the ATP content of the culture.)
Turning to `CCCC(=O)Nc1ccc2c(c1)C(=O)N(C)[C@@H]1CC[C@H](CC(=O)N3CCc4ccccc4C3)O[C@H]1CO2`, the “activity change, negative = cytotoxicity” value is 83.8% (inactive). For `CN1C(=O)c2cc(NC(=O)c3cccc(F)c3)ccc2OC[C@@H]2O[C@H](CC(=O)Nc3ccccc3)CC[C@H]21` the value was 107% (inactive); for `O=C(NC[C@H]1[C@@H](c2ccccc2)[C@@H](CO)N1CC1CCCC1)c1ccncc1`, 49.9% (inactive). As for `CO[C@@H]1CN(C)C(=O)c2cc(NC(=O)Nc3cc(Cl)cc(Cl)c3)ccc2OC[C@H](C)NC[C@H]1C`, the “activity change, negative = cytotoxicity” value was 10.9% (inactive). For the compound `COc1ccccc1C#Cc1ccc2c(c1)O[C@H](CN(C)Cc1cccnc1)[C@H](C)CN([C@@H](C)CO)S2(=O)=O`, the “activity change, negative = cytotoxicity” value is 12.4% (inactive). For `CCC(=O)N1[C@H](CO)[C@H](c2ccccc2)[C@@H]1CN(C(C)C)S(C)(=O)=O` the value was 113% (inactive); for `CNC[C@@H]1Oc2cc(C#Cc3cccc(OC)c3)ccc2S(=O)(=O)N([C@@H](C)CO)C[C@@H]1C`, -74.1% (inactive); for `CC(C)C(=O)Nc1ccc2c(c1)C(=O)N(C)[C@@H]1CC[C@H](CC(=O)NCC3CC3)O[C@H]1CO2`, 7.63% [at 23.5 µM] (inactive). For the compound `CCC(=O)Nc1ccc2c(c1)C(=O)N(C)[C@@H]1CC[C@H](CC(=O)Nc3cccc(OC)c3)O[C@@H]1CO2`, the “activity change, negative = cytotoxicity” value was 116% (inactive). For `CN(C)C(=O)c1ccc(-c2ccc([C@H]3[C@@H](CO)N4CCCCN(C(=O)C5CCCC5)C[C@@H]34)cc2)cc1`, the “activity change, negative = cytotoxicity” value is 39.4% (inactive). On to `C[C@@H]1CN([C@@H](C)CO)S(=O)(=O)c2ccc(/C=C/c3ccccc3)cc2O[C@@H]1CN(C)C(=O)c1cccnc1`, for which the “activity change, negative = cytotoxicity” value was 84.2% (inactive).

As to `COc1ccc(CN2CCN(Cc3cccn3-c3ncccn3)CC2CCO)c(C)c1C` (centres undefined), the “activity change, negative = cytotoxicity” value was 22.8% (inactive).

Regarding `COCC(=O)Nc1ccc2c(c1)C(=O)N(C)[C@@H]1CC[C@@H](CC(=O)NCc3ccc(OC)cc3)O[C@H]1CO2`, the “activity change, negative = cytotoxicity” value is 71.4% (inactive). For `C/C=C/c1ccc([C@@H]2[C@@H](CO)N(S(C)(=O)=O)[C@H]2CN(C)C(=O)CC)cc1` the value was -20.3% (inactive); for `CC(C)NC(=O)Nc1ccc2c(c1)C(=O)N(C)[C@@H]1CC[C@@H](CC(=O)NCC(F)(F)F)O[C@@H]1CO2`, 38.3% (inactive); for `CN1C(=O)c2cc(NC(=O)Nc3ccc(Cl)cc3)ccc2OC[C@H]2O[C@H](CC(=O)NCCN3CCCCC3)CC[C@H]21`, 47.9% [at 23.5 µM] (inactive). In the case of `COc1ccc(S(=O)(=O)Nc2cc(C)cc(C)n2)c2ccccc12` it was 17.9% (inactive); in that of `COc1cccc(C(=O)Nc2ccc3c(c2)C(=O)N(C)[C@H]2CC[C@H](CC(=O)NCc4ccc(F)cc4)O[C@H]2CO3)c1`, -30% (inactive). For `Cc1ccc(-c2noc(CCC(=O)Nc3ccccc3C)n2)cc1` the value was 75.7% (inactive); for `CO[C@@H]1CN(C)C(=O)c2ccc(NS(=O)(=O)c3ccc(C)cc3)cc2OC[C@@H](C)N(C(=O)NC(C)C)C[C@H]1C`, -15.2% (inactive). For the compound `COC(=O)C[C@H]1CC[C@H]2[C@@H](COc3ccc(NC(=O)Nc4c(C)noc4C)cc3C(=O)N2C)O1`, the “activity change, negative = cytotoxicity” value is 110% (inactive). In the case of `COCCN(C[C@@H]1[C@@H](c2ccccc2)[C@H](CO)N1C(=O)C1CCC1)C(C)=O` it was 170% (inactive).

In the case of `Cc1ccccc1NC(=O)Nc1ccc2c(c1)C(=O)N(C)[C@@H]1CC[C@H](CC(=O)NCC3CC3)O[C@@H]1CO2`, the “activity change, negative = cytotoxicity” value is 119% (inactive). In the case of `CNC(=O)C[C@@H]1CC[C@@H]2[C@H](COc3ccc(NC(=O)NC(C)C)cc3C(=O)N2C)O1` it was 41.3% (inactive). In the case of `COCCNC(=O)C[C@@H]1CC[C@@H]2[C@H](COc3ccc(NS(=O)(=O)c4ccc(Cl)cc4)cc3C(=O)N2C)O1` it was 18.8% (inactive).

On to `NS(=O)(=O)c1ccc(Nc2nc(-c3cccnc3)cs2)cc1`, for which the activity change, negative = cytotoxicity was 34% [at 6 µM] (inactive). `CN1C(=O)c2cc(NC(=O)c3cccs3)ccc2OC[C@@H]2O[C@H](CC(=O)NCC(F)(F)F)CC[C@H]21`: the “activity change, negative = cytotoxicity” value was 20.5% (inactive). As to `CC(=O)Nc1ccc(S(=O)(=O)Nc2ccc(S(=O)(=O)Nc3nc(C)cc(C)n3)cc2)cc1`, the “activity change, negative = cytotoxicity” value is 100% (inactive). For `CCC(=O)N(C)C[C@H]1Oc2cc(C#Cc3ccccc3)ccc2S(=O)(=O)N([C@H](C)CO)C[C@H]1C` the value was 43.2% (inactive); for `O=C(c1ccccc1)N1C[C@H]2[C@@H](c3ccccc31)[C@@H](CO)N2C(=O)CN1CCOCC1`, 15.9% (inactive). Take `Cc1cc(C(=O)N/N=C/c2cc(Br)ccc2OC(=O)c2ccccc2)n[nH]1`: the “activity change, negative = cytotoxicity” value is -27.6% (inactive). In the case of `C/C=C/c1ccc([C@@H]2[C@H](CO)N[C@H]2CN(CC(C)C)C(=O)c2ccccn2)cc1` it was 29.5% (inactive); in that of `Cc1ccc(S(=O)(=O)Nc2ccc3c(c2)C(=O)N(C)[C@@H]2CC[C@H](CC(=O)NCCc4ccncc4)O[C@@H]2CO3)cc1`, 147% (inactive). For `CN1C(=O)c2cc(NC(=O)c3cccc(F)c3)ccc2OC[C@@H]2O[C@H](CC(=O)NC3CCC3)CC[C@@H]21` the value was -10.6% (inactive); for `O=C(Nc1ncc(Cc2cccc(C(F)(F)F)c2)s1)c1ccc(-c2cccc([N+](=O)[O-])c2)o1`, -25.5% [at 6 µM] (inactive). In the case of `CC(C)C(=O)Nc1ccc2c(c1)C(=O)N(C)[C@H]1CC[C@@H](CC(=O)NCCCN(C)C)O[C@H]1CO2` it was 82% (inactive); in that of `c1cnc(N2CCN(Cc3c[nH]c4ccccc34)CC2)nc1`, 6.09% (inactive); in that of `CN(C)CCCNC(=O)C[C@H]1CC[C@H]2[C@H](COc3ccc(NC(=O)c4cccc(F)c4)cc3C(=O)N2C)O1`, 30.3% (inactive). On to `CN1C(=O)c2cc(NC(=O)c3cccs3)ccc2OC[C@@H]2O[C@@H](CC(=O)O)CC[C@@H]21`, for which the “activity change, negative = cytotoxicity” value was 37.2% (inactive).
